Inhibition data for 3 compounds are collected here from ChEMBL document CHEMBL1961873, “Compounds: GSK PKIS; Assays: Nanosyn kinase panel” (2012).

The inhibition is the relative decrease from the control value, in per cent.

Assay [1] deals with T1, Mitogen-activated protein kinase 12 (Homo sapiens) (UniProt P53778).
T1 sequence (whole entry): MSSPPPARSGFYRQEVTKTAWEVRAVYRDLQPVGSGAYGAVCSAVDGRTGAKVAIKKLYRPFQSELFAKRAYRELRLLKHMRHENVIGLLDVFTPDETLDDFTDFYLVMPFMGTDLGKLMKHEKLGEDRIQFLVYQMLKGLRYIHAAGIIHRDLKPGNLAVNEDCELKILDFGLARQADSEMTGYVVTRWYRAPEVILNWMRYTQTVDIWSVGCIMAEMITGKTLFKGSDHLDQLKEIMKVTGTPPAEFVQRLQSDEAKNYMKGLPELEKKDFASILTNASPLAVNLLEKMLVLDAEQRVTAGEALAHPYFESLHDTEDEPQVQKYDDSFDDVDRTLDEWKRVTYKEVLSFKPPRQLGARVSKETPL
Particulars: at 1 µM.

For assay [2], the target named is SRSF protein kinase 1 (Homo sapiens) (UniProt Q96SB4). Particulars: at 0.1 µM.
Sequence of SRSF protein kinase 1 (Homo sapiens) (Q96SB4 whole entry): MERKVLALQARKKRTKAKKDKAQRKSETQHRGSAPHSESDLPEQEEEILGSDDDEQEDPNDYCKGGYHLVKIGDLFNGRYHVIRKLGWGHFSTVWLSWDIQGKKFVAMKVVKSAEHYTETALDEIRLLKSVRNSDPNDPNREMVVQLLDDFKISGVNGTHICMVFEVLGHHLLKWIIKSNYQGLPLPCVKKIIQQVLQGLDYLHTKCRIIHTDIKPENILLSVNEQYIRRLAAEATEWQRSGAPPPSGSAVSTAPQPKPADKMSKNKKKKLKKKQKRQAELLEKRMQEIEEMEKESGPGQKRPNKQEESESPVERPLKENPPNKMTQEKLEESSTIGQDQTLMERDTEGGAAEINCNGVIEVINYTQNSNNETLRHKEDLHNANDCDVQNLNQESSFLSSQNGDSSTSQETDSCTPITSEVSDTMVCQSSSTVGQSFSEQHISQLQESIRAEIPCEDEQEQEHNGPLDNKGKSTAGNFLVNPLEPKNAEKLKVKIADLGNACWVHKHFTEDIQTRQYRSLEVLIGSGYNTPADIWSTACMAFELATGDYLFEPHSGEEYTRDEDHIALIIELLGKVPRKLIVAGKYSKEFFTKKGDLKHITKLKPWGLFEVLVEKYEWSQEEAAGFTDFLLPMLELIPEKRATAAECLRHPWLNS
Assay [3] shares this target. Particulars: at 1 µM.
Assay [4] has as its target Phosphatidylinositol 4,5-bisphosphate 3-kinase catalytic subunit alpha isoform (Homo sapiens) (UniProt P42336). Particulars: at 0.1 µM.
Assay [5] has the same target. Particulars: at 1 µM.
Assay [6] addresses T2, Phosphatidylinositol 4,5-bisphosphate 3-kinase catalytic subunit delta isoform (Homo sapiens) (UniProt O00329).
T2 sequence (whole entry): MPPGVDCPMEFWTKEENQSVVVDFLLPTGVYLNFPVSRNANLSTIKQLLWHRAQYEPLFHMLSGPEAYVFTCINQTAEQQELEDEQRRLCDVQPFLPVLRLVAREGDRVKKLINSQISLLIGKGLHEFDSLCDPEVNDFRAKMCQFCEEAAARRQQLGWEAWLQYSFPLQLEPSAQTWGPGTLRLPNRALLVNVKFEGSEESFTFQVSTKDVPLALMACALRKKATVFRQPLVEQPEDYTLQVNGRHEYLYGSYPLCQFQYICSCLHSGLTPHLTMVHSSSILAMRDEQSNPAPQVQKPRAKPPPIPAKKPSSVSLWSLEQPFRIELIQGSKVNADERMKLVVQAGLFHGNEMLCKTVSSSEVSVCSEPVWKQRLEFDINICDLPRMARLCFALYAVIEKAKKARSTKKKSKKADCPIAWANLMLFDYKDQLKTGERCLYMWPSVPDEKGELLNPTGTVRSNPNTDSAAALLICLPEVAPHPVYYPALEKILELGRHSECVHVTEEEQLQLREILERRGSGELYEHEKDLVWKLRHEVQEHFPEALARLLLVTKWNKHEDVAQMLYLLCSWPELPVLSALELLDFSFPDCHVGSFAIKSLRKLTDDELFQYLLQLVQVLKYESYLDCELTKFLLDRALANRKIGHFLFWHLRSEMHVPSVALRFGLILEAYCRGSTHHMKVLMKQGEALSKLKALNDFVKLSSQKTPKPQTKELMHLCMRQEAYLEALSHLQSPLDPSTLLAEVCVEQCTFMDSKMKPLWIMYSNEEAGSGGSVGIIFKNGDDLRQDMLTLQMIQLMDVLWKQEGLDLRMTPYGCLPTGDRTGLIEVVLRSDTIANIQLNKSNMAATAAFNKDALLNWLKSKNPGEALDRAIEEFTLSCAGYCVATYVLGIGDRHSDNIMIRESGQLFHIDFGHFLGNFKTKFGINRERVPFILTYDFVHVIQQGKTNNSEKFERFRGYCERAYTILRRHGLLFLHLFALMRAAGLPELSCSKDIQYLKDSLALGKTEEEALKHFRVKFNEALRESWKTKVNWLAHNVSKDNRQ
Particulars: at 0.1 µM.

Assay [7] deals with T2, Phosphatidylinositol 4,5-bisphosphate 3-kinase catalytic subunit delta isoform (Homo sapiens). Particulars: at 1 µM.
The target of assay [8] is Phosphatidylinositol 4-kinase beta (Homo sapiens) (UniProt Q9UBF8). Particulars: at 0.1 µM.
Sequence of Phosphatidylinositol 4-kinase beta (Homo sapiens) (Q9UBF8 2-816 limits assumed): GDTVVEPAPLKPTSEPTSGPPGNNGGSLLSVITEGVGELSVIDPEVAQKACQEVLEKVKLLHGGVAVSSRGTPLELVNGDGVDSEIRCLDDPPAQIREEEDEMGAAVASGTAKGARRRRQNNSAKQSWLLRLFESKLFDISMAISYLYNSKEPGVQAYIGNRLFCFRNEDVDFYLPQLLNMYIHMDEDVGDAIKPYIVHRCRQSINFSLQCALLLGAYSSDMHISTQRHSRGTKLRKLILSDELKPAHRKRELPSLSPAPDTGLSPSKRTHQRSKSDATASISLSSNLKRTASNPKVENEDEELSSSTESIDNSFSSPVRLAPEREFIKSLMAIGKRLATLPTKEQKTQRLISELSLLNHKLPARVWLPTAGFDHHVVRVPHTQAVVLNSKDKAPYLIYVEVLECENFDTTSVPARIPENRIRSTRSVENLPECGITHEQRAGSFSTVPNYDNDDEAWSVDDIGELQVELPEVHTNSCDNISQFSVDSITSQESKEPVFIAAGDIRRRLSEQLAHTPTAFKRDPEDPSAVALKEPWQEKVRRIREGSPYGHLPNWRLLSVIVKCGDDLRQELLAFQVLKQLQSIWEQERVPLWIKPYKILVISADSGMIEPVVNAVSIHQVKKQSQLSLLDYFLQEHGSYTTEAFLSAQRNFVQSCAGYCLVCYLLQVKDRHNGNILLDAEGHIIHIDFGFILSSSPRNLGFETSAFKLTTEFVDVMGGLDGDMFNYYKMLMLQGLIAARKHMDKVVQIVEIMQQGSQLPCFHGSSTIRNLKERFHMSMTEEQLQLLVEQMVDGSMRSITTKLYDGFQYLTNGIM
Assay [9] has the same target. Particulars: at 1 µM.
In assay [10] the target is Sphingosine kinase 1 (Homo sapiens) (UniProt Q9NYA1). Particulars: at 0.1 µM.
Sequence of Sphingosine kinase 1 (Homo sapiens) (Q9NYA1 whole entry): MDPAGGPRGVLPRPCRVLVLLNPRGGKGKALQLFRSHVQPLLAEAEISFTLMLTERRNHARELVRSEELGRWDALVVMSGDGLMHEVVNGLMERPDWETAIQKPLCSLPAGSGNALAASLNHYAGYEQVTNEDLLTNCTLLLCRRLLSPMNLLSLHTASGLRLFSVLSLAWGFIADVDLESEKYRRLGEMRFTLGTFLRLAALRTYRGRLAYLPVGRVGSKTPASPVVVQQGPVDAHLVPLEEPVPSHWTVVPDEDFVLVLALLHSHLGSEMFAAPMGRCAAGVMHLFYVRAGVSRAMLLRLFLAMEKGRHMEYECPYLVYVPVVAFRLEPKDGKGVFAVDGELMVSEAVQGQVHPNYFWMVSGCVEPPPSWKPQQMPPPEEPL
The target is the same in assay [11]. Particulars: at 1 µM.
Assay [12] addresses T3, Sphingosine kinase 2 (Homo sapiens) (UniProt Q9NRA0).
T3 sequence (whole entry): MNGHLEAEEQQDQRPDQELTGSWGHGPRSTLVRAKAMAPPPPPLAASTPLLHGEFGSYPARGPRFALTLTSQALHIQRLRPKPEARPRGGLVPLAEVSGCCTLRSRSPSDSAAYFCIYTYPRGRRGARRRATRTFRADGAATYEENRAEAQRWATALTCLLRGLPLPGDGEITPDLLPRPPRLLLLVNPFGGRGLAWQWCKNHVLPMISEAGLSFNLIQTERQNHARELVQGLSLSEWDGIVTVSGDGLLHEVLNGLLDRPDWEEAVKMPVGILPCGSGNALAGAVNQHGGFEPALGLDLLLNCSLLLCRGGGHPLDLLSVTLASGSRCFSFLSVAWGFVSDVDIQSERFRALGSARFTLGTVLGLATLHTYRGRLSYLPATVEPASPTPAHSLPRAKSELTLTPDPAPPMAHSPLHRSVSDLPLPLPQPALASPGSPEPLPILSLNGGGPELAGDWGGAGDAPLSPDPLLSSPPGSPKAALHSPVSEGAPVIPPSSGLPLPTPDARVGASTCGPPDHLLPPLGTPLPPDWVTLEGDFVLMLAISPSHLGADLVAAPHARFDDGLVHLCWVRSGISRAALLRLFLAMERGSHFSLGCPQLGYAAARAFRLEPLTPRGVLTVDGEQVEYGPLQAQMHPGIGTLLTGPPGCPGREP
Particulars: at 0.1 µM.

Assay [13] concerns the target T3, Sphingosine kinase 2 (Homo sapiens). Particulars: at 1 µM.
The target in assay [14] is Casein kinase II subunit alpha (Homo sapiens) (UniProt P68400). Particulars: at 0.1 µM.
Sequence of Casein kinase II subunit alpha (Homo sapiens) (P68400 whole entry, looked up): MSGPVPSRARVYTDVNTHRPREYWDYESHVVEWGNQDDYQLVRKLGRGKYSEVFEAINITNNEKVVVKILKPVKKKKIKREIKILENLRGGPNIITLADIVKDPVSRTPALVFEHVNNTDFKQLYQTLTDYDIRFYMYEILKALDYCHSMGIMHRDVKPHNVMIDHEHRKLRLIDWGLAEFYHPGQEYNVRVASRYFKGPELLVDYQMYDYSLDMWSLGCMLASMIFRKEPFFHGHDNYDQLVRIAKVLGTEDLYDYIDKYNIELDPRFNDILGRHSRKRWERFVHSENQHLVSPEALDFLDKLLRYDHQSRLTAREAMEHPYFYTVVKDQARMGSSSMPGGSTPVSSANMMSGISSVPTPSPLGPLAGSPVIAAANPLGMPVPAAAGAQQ
For assay [15] the target is unchanged. Particulars: at 1 µM.
For assay [16], the target named is T4, Inhibitor of nuclear factor kappa-B kinase subunit alpha (Homo sapiens) (UniProt O15111).
T4 sequence (whole entry): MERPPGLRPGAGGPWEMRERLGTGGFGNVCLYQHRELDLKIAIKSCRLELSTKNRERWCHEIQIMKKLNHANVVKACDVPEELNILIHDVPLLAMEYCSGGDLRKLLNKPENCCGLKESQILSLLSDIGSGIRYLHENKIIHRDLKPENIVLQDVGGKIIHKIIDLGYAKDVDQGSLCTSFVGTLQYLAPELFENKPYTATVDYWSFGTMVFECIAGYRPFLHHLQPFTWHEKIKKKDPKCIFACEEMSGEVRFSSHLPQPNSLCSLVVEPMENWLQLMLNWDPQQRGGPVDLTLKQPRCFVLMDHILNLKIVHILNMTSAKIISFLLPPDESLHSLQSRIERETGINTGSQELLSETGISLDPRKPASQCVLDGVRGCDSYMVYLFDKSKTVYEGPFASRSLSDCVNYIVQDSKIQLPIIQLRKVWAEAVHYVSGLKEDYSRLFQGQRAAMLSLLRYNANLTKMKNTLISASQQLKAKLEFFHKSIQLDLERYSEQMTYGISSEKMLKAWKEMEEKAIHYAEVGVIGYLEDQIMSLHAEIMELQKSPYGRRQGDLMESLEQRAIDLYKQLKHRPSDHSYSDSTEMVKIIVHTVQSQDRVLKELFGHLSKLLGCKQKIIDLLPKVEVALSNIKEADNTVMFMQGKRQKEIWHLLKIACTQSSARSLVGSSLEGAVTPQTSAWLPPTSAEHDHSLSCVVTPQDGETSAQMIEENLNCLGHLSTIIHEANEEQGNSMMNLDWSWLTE
Particulars: at 0.1 µM.

The target in assay [17] is T4, Inhibitor of nuclear factor kappa-B kinase subunit alpha (Homo sapiens). Particulars: at 1 µM.
Assay [18] addresses T5, Inhibitor of nuclear factor kappa-B kinase subunit beta (Homo sapiens) (UniProt O14920).
T5 sequence (whole entry): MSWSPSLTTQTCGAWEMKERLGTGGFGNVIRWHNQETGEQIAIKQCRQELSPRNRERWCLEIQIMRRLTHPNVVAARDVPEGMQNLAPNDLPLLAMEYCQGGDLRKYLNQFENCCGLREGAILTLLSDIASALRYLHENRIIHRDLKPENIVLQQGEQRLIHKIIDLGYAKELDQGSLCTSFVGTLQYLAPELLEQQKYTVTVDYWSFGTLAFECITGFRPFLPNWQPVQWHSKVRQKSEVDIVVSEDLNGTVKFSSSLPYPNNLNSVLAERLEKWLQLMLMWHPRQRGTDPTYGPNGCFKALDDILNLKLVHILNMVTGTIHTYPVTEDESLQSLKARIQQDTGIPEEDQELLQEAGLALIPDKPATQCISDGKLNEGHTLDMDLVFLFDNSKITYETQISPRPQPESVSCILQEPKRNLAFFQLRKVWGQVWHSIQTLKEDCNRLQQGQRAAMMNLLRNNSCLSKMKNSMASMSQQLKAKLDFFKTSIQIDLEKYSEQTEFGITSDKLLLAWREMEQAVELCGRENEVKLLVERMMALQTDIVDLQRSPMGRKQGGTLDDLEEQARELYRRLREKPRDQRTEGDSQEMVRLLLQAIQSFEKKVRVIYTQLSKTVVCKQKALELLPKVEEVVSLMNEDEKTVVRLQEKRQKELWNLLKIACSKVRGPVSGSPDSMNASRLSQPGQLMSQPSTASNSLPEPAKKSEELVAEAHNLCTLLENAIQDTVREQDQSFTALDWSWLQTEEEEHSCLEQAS
Particulars: at 0.1 µM.

Assay [19] deals with T5, Inhibitor of nuclear factor kappa-B kinase subunit beta (Homo sapiens). Particulars: at 1 µM.
In assay [20] the target is T6, Inhibitor of nuclear factor kappa-B kinase subunit epsilon (Homo sapiens) (UniProt Q14164).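 Note: mean inhibition of IKKε reported, from the GSK PKIS dataset.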
T6 sequence (whole entry): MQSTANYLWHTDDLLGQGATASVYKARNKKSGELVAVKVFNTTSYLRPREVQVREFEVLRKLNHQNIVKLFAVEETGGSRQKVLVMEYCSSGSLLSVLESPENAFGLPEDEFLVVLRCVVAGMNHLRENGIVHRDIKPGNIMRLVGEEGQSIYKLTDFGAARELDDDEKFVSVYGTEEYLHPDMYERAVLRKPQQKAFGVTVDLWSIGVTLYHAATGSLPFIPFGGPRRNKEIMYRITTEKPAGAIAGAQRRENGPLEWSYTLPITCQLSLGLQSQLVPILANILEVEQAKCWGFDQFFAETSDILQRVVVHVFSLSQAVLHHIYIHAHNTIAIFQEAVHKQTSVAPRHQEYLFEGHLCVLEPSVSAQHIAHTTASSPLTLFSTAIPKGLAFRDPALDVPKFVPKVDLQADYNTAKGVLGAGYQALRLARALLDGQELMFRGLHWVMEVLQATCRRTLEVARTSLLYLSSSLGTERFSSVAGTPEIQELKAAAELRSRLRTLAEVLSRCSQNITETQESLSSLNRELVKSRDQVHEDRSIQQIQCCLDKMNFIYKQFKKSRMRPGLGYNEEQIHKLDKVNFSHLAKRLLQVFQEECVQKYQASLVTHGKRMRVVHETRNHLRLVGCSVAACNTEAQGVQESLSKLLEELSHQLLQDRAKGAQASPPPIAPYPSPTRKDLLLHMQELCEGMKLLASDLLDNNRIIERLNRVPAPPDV
Particulars: at 0.1 µM.

Sequence of Phosphatidylinositol 4,5-bisphosphate 3-kinase catalytic subunit alpha isoform (Homo sapiens) (P42336 whole entry, canonical isoform): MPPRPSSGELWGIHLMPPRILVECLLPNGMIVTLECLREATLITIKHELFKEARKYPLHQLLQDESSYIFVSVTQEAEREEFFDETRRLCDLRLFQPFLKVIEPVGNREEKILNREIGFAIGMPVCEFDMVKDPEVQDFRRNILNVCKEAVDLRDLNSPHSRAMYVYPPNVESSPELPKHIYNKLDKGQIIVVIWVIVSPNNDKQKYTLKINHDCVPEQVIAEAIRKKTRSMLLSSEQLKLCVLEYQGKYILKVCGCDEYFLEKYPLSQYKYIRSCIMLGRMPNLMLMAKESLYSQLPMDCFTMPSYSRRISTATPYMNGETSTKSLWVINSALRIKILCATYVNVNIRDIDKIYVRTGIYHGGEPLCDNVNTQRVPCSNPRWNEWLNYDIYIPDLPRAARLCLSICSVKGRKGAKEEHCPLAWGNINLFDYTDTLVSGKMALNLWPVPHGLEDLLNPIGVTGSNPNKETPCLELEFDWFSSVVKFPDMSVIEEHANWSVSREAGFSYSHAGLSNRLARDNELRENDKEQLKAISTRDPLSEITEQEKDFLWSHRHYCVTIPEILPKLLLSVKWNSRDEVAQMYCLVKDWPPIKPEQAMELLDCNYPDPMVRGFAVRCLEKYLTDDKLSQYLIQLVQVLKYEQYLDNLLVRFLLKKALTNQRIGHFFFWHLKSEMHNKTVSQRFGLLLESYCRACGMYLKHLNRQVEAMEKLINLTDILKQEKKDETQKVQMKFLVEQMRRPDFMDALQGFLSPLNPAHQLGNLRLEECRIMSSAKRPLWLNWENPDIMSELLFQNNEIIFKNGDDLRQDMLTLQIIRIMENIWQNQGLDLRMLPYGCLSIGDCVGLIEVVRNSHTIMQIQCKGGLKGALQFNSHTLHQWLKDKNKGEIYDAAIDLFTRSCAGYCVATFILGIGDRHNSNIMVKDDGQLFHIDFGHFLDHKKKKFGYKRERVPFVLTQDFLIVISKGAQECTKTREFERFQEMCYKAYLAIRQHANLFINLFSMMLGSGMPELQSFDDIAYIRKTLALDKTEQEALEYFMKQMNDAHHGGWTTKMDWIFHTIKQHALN

Regarding `NS(=O)(=O)c1ccc(N/N=C2\C(=O)Nc3ccc(Cl)cc32)cc1`, the inhibition in assay [1] was 2.14%; in [2], -1.45%; in assay [3] it was 0.49%; in assay [4], 2.11%; in assay [5], 2.12%; in [6], 0.01%. In addition, the inhibition was 0.13% in assay [7]; 5.17% in assay [8]; -1.54% in assay [9]; 0.4% in [10]; -4.27% in [11]; 0% in assay [12]. The inhibition in [13] is -3.44%; in [14] it was 4.94%; in [15] it was 14%; in assay [16], -0.36%; in assay [17], 10.7%; in assay [18], 4.8%. In addition, the inhibition amounted to 5.46% in assay [19] and 7.49% in [20].

In the case of `Nc1nccc(C#Cc2cncnc2Nc2ccc(OCc3cccc(F)c3)c(Cl)c2)n1`, the inhibition in assay [1] was 3.22%; in assay [2], -1.73%; in assay [3] it was -2.48%; in assay [4] it was 2.82%; in assay [5], 4.72%; in [6], 1.22%. The inhibition is 4.71% in assay [7]; -2.78% in assay [8]; -0.63% in assay [9]; -2.09% in assay [10]; -0.71% in assay [11]; 0.13% in [12]. Moreover, the inhibition in [13] was -9.13%; in assay [14] it was 1.6%; in [15], 2.69%; in assay [16], 7.39%; in assay [17], 2.46%; in assay [18] it was 2.27%. Besides, the figures for the inhibition in assay [19] and in assay [20] were -0.17% and 4.71%, respectively.

`CCn1c(-c2nonc2N)nc2c(C#CC(C)(C)O)nc(OCCNC)cc21`: the inhibition in assay [1] is 6.39%; in [2] it was -3.96%; in assay [3], -2.97%; in assay [4], 5.21%; in [5], 4.34%; in assay [6], 1.6%. In addition, the inhibition in [7] is 1.55%; in assay [8], -2.53%; in assay [9] it was 3.94%; in [10], -1.43%; in [11], 0.34%; in assay [12], 0.23%. Besides, the inhibition in [13] came to 3.77%; in assay [14] it was 3.96%; in [15], 3.67%; in [16], 8.37%; in assay [17], 7.87%; in assay [18], 7.32%. Moreover, the inhibition in assay [19] worked out at 8.81%; in assay [20] it was 15.2%.
